Laboratory results published in ChEMBL document CHEMBL4513216, “Probing the Open Global Health Chemical Diversity Library for Multistage-Active Starting Points for Next-Generation Antimalarials” (ACS Infect Dis, 2020).
Hit rate of the full screen: of about 69,000 compounds, about 8,600 (12%) showed an effect of 50% or more. This excerpt belongs to a sample that is enriched for strong results.

Test system: Plasmodium berghei
Test: Screen against P. berghei liver stage (PbLuc), transformed with Luciferase, at 10uM
Type: functional, HepG2
Conditions: tested at 10 uM

Compound | INHIBITION
Cc1cc(C)nc(NCCCC(=O)NCCn2ccc3ccccc32)n1 | 28.5%
NC1CCCN(Cc2cccc(C(F)(F)F)c2)C1=O (centres undefined) | 57.2%
CCOCC(=O)N1CC[C@H]2OCC[C@@]2(COc2ncccc2F)C1 | -23.4%
CCn1c(O)c(C(C)=O)c2cc(C)ccc21 | 33.4%
O=c1c(NCc2ccccn2)c(NCC(O)CN2CCOCC2)c1=O (centres undefined) | 50.8%
Cc1nc2cc(=O)[nH]n2c(C)c1CC(=O)Nc1cnn(C)c1 | 15%
CCSCCC(=O)Nc1ncn(Cc2ccccc2)n1 | 42%
CN(C)[C@H]1CCCCN(C(=O)CCc2csc(N)n2)C1 | 16.8%
Nc1cccnc1N1CCC(c2ccccc2)CC1 | 6.29%
Cn1ccc(C(=O)N2C[C@@H]3OCCN(c4ncccn4)[C@@H]3C2)n1 | 18.4%
Cc1nccn1CC1CCCN1S(=O)(=O)Cc1cccc(F)c1 (centres undefined) | -7.35%
OC(COCc1ccc(Cl)cc1)CN1CC(n2cccn2)C1 (centres undefined) | -3.6%
O=C(N1CCCCC1)N1CCCC1c1nnc2n1CCNC2 (centres undefined) | 36.6%
CC(C)(N)C(=O)N1CCCC1c1cncc(Oc2ccc(F)cc2)n1 (centres undefined) | 31.1%
CN(Cc1cc2n(n1)CCNC2)Cc1n[nH]c2c1CCCCC2 | 44.3%
O=C(C1CC1)N1CCC2(CC1)COCCN2Cc1ccc(F)cc1 | 68.4%
CCCC(=O)N1CCCCC1C(=O)Nc1ccc(-c2nnc[nH]2)cc1 (centres undefined) | 16.8%
CCOc1ccccc1C(CC(=O)Nc1ccncc1)NC(C)=O (centres undefined) | 26.9%
Cc1nn(C)c(C)c1CN(C)S(=O)(=O)c1c(C)n[nH]c1C | 53.5%
COc1cccc(OCC(=O)N(C)c2cccnc2N(C)C)c1 | 33.1%
N#CCSCCCN1CCN(C(=O)c2ccccc2F)CC1 | 69.7%
Cn1ccc(CN2CCC(CO)CC2)cc1=O | -10.8%
O=C(C1CN(Cc2ccsc2)Cc2ccnn2C1)N1CCCC1 (centres undefined) | 15.7%

Compound | INHIBITION
Cc1cc(N(C)C)nc(C2(C)CCNCC2)n1 | -5.8%
Cc1ccc(-c2nc(C3CCN(C(=O)c4ccn(C)n4)CC3)no2)cn1 | -26.7%
CCCn1ncc(CN2C[C@@H]3CCCN3C[C@@H]2CCSC)c1C | 57.4%
CCNC(=O)C(C)NC(=O)Nc1ccccc1SC(F)(F)F (centres undefined) | 65%
CSCc1cc(F)ccc1CNCc1cccc(O)c1 | 5.15%
O=C(CNCC1CCCN1c1cccnn1)NCCc1cccs1 (centres undefined) | 28%
O=C(NCC(=O)N1CCCC(c2ccccc2)CC1)c1ccoc1 (centres undefined) | 23.4%
CNCCCNC1CCN(c2ccc(-n3ccnc3)cc2)CC1 | -7.2%
Cc1nnc2n1CCN(C(=O)CN1C(=O)CCCc3ccccc31)C2 | 2.82%
COCCN1CCN(Cc2nc3c(s2)CCCC3)[C@H]2CS(=O)(=O)C[C@H]21 | -27.6%
Cc1cc(C)n(C2CCCN(C(=O)Cc3cccc(F)c3)C2)n1 (centres undefined) | 19.4%
COCCCNC(=O)CCn1ncc2c(Cl)cccc21 | 20.9%
O=C(NC[C@H]1OC[C@@H](NC2CCC(F)(F)CC2)[C@@H]1O)Nc1ccccc1 | 25.3%
Cc1ccccc1C(=O)N1C[C@@H]2CCN(c3cccnc3)C[C@@H]2C1 | 68.4%
CCCN1CCCC2(CCN(Cc3cncn3C3CCCCC3)C2)C1=O (centres undefined) | -21.5%
CC(=O)N1CCC(Cc2ccc(-c3ccnn3C)nc2)CC1 | 9.45%
CC(C)COCCC(=O)NCCC(=O)N1CCN(c2ccccn2)CC1 | 56.6%
COCCn1ccnc1CN(Cc1ccccn1)Cc1sccc1C | 71%
O=C1CC2(CCSC2)C(=O)N1Cc1coc(-c2cccc(F)c2)n1 (centres undefined) | 3.03%
CCC(NC(=O)Nc1ccc(OC)c(C)c1)c1ccncc1 (centres undefined) | 26.6%
COCCC1(CO)CCCN(C(=O)CCC(F)(F)F)C1 (centres undefined) | -1.49%
Cc1nc(-c2ccccc2)n(CC(=O)NC(C)(C)C)n1 | 16.8%
Cc1nc(CCNC(=O)NCc2cccc(N(C)C)n2)cs1 | -24.3%

Compound | INHIBITION
CCCNC(=O)c1cc2c(s1)CCN2c1ncccn1 | 4.98%
CC(C)n1[nH]c(=O)c2c1NC(=O)CSC2C1CCCCC1 (centres undefined) | 62.5%
Cn1nnc2c1C(COCc1ccccn1)CN(Cc1ccoc1)C2 (centres undefined) | 49.2%
Cc1c(C(C)NC2CCCC2)cnn1-c1ccc(F)cc1F (centres undefined) | 31.9%
CC(C)N1CCCC1c1csc(N)n1 (centres undefined) | 16.8%
CC(C)c1cc(N[C@H](C(N)=O)C(C)C)n2nccc2n1 | 55.2%
Cc1nc(CN(C)C2CCN(Cc3cccc4cccnc34)C2)no1 (centres undefined) | 25.3%
CC(=O)N1N=C(Cc2ccccc2)OC1C(=O)NCC(=O)OC(C)(C)C (centres undefined) | 12.5%
COc1ccccc1CC(=O)N1CC[C@H](O)[C@]2(CCCO2)C1 | -12.2%
N#Cc1cccc(C(=O)N2CCCC(C(=O)CCc3ccccc3)C2)c1 (centres undefined) | -8.66%
COCc1nc(CN(CC(N)=O)C(C)C)cs1 | 42%
CCc1cnc(N)nc1NCCCN1CCCCC1CO (centres undefined) | 6.94%
O=C(Cc1ccc(F)cc1)NCCNCc1cccc(O)c1 | 5.9%
CNS(=O)(=O)c1cccc(CNc2nccc(C(F)(F)F)n2)c1 | 71.3%
CCc1n[nH]c(C2CN(C(=O)c3nc(C)ncc3Cl)CCO2)n1 (centres undefined) | 37.5%
CC(=O)Nc1sc2c(c1C(=O)O)CCc1ccccc1-2 | 11.1%
COc1ccc(F)c(CN2CCCC(c3cc(O)nc(C)n3)C2)c1 (centres undefined) | 25.8%
CC(C)Nc1ncccc1C(=O)NCc1ccnn1C | 43%
O=C(NCCO)Nc1cnc2cc(Cl)ccc2c1O | 24.4%
COc1cc(C2CC(=O)Nc3c2nc2n3CCCC2)cc2c1OCO2 (centres undefined) | 34%
CCOCC(O)CN1CCN(C(=O)C(C)(C)CC)CC1 (centres undefined) | 24%
O=S(=O)(c1cccnc1)N1CCN(CC(O)c2cccs2)CC1 (centres undefined) | -7.28%
O=C(c1cnc(-c2ccccn2)s1)N1CCCC1Cn1cccn1 (centres undefined) | -9.19%
